# In PMC7862700, “An all-to-all approach to the identification of sequence-specific readers for epigenetic DNA modifications on cytosine”:
# Columns and labels:
# Assay in all cases: DAPPL (digital affinity profiling via proximity ligation, sequencing); 10 mM Tris-HCl pH 7.5, 50 mM NaCl, 1 mM DTT, 4% glycerol, room temperature, 30 min; GST-TFs on glutathione beads, 16-mer random dsDNA library, 0.1% formaldehyde crosslink after washing; high values mean tight binding
# Details in all cases: protein: recombinant; tags: N-terminal GST; dsDNA, one strand shown
# ETV1 = ETV1 (Homo sapiens, UniProt P50549 1-477)
# Sequence of ETV1 (P50549 whole entry, the tested form may be a part): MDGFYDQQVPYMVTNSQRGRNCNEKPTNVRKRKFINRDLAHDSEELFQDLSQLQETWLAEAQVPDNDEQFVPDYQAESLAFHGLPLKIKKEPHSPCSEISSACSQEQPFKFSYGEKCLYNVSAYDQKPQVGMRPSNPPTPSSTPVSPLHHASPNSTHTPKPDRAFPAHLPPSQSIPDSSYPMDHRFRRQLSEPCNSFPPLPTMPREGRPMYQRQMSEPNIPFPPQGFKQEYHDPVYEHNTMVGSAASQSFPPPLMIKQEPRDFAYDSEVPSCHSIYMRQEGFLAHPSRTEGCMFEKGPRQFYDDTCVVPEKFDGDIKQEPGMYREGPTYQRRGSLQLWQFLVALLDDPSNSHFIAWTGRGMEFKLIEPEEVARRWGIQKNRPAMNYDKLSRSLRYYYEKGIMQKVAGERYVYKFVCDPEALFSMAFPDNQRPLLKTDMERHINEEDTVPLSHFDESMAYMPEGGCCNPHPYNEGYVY
# Summary of the method: (§1)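 Human transcription factors carrying a GST fusion were produced in yeast, bound to glutathione beads, tagged with DNA barcodes and pooled together with a tag-only sample. Each pool was held with 200 nmole of a random double-stranded 16-mer DNA library in Tris/NaCl/DTT/glycerol buffer for 30 min at room temperature, then washed, crosslinked in 0.1% formaldehyde, proximity-ligated with BsaI/T4 ligase (1 h, 37 °C), PCR-amplified and sequenced on an Illumina NextSeq500. Binding signal is the read frequency of each hexamer for a given factor divided by its frequency in the tag-only sample.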
# ERF = biological target: T1, ERF (Homo sapiens, UniProt P50548 1-548)
# T1 sequence: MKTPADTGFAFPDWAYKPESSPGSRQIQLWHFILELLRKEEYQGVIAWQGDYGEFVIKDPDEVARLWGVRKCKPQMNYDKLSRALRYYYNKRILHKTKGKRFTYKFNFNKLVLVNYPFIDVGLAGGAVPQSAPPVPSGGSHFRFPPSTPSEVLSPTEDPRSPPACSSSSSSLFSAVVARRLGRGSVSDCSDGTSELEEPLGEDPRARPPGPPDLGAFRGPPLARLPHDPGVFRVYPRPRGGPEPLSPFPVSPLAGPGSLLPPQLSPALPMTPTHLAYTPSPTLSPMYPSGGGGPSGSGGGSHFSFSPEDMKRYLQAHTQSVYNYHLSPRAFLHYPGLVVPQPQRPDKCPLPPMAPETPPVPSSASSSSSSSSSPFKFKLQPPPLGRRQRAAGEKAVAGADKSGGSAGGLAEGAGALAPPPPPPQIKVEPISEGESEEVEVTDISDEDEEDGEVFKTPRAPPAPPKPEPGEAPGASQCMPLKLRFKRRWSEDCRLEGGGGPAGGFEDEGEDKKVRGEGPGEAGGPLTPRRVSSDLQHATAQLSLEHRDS
# Summary of the method: as §1
# ETV3L = biological target: T2, ETV3L (Homo sapiens, UniProt Q6ZN32 1-361)
# T2 sequence: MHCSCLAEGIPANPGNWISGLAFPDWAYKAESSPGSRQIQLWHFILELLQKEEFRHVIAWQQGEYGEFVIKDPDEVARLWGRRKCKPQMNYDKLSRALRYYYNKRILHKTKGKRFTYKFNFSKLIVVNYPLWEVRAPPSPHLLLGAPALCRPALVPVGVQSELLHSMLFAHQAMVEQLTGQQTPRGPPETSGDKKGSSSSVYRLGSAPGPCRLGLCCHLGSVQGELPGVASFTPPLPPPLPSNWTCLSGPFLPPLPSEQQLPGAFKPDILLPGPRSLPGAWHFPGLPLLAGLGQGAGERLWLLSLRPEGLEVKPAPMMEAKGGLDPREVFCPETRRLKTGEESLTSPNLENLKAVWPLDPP
# Summary of the method: as §1
# ETS2 = biological target: T3, ETS2 (Homo sapiens, UniProt P15036 1-469)
# T3 sequence: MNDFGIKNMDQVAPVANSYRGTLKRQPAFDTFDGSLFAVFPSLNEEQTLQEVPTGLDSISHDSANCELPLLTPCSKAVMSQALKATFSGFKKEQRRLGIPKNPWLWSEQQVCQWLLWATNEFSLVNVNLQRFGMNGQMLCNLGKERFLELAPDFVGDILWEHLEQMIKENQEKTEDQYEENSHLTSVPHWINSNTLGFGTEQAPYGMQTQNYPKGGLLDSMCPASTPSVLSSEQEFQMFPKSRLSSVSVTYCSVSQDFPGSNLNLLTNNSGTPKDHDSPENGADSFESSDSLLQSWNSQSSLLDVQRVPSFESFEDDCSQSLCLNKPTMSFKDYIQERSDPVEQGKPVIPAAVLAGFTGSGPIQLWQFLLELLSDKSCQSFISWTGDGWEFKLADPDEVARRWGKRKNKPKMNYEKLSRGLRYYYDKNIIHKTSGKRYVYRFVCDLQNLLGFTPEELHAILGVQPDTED
# Summary of the method: as §1
# SPDEF = biological target: T4, SPDEF (Homo sapiens, UniProt O95238 1-335)
# T4 sequence: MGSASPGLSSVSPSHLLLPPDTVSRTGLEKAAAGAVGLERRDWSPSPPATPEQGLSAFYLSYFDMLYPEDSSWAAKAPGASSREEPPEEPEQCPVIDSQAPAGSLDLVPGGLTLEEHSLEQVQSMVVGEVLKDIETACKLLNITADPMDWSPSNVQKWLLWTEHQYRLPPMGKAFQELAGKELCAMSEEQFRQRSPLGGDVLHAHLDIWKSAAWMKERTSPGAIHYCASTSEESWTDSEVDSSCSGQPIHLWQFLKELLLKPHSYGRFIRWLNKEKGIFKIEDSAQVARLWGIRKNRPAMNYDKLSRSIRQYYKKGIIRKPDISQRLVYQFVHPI
# Summary of the method: as §1
# ETV7 = biological target: T5, ETV7 (Homo sapiens, UniProt Q9Y603 1-341)
# T5 sequence: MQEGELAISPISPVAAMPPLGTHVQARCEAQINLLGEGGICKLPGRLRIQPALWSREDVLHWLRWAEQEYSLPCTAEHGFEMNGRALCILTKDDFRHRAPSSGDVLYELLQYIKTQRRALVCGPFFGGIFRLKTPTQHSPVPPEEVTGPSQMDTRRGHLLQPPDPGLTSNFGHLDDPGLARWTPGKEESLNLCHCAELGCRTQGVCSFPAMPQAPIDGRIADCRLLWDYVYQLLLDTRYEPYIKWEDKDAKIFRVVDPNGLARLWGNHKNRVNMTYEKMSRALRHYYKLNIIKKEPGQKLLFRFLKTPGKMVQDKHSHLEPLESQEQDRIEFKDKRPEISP
# Summary of the method: as §1
# ELF5 = biological target: T6, ELF5 (Homo sapiens, UniProt Q9UKW6-2 1-255)
# T6 sequence: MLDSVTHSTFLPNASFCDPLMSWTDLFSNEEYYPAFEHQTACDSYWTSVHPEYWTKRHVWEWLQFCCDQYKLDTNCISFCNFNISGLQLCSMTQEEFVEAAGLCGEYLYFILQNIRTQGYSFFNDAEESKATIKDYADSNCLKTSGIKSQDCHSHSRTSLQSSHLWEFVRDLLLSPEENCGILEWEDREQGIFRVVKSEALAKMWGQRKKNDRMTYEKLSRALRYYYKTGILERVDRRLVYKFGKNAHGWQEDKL
# Summary of the method: as §1
# ETV3 = biological target: T7, ETV3 (Homo sapiens, UniProt P41162-2 1-143)
# T7 sequence: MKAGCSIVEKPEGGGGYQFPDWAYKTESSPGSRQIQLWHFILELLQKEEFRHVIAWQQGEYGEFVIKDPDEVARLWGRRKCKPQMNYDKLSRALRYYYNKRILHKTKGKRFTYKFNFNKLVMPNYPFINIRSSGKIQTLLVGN
# Summary of the method: as §1
# ETV6 = ETV6 (Homo sapiens, UniProt P41212 1-452)
# Sequence of ETV6 (P41212 whole entry): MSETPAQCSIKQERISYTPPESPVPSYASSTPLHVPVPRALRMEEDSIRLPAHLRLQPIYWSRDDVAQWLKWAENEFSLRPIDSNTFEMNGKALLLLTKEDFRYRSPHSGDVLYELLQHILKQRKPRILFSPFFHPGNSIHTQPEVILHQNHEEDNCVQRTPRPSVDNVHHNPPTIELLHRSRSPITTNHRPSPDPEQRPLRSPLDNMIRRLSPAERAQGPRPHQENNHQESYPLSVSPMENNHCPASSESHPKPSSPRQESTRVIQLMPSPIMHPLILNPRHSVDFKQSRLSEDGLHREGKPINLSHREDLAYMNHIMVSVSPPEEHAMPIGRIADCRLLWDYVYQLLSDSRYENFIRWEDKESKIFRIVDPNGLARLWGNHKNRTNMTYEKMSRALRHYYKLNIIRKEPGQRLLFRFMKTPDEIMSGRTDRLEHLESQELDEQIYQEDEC
# Summary of the method: as §1
sequence,measurement,setting,value
CCTCCT,binding signal,ETV1,"1.52 fold enrichment (6-mer frequency, TF over GST control)"
same,binding signal,ERF,"1.64 fold enrichment (6-mer frequency, TF over GST control)"
same,binding signal,ETV3L,"1.44 fold enrichment (6-mer frequency, TF over GST control)"
same,binding signal,ETS2,"1.57 fold enrichment (6-mer frequency, TF over GST control)"
same,binding signal,SPDEF,"1.58 fold enrichment (6-mer frequency, TF over GST control)"
same,binding signal,ETV7,"1.61 fold enrichment (6-mer frequency, TF over GST control)"
same,binding signal,ELF5,"1.9 fold enrichment (6-mer frequency, TF over GST control)"
same,binding signal,ETV3,"1.46 fold enrichment (6-mer frequency, TF over GST control)"
same,binding signal,ETV6,"1.55 fold enrichment (6-mer frequency, TF over GST control)"
